Structures can show the parent of a compound that is named as a salt.

Data on 39 compounds can be found in the supplement of paper PMC10127200.

This test has as its system FB. Put plainly: Euclidean distance of Cell Painting phenotypic profile (signed KS, 77 features) to DMSO centroid (dimensionless distance); 5 or 10 uM (library dependent); higher = stronger phenotypic change vs DMSO (phenoactivity). Particulars: 48 h. Put shortly: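 Five cancer lines and a healthy fibroblast line received library compounds at 10 or 5 uM (library-dependent, 0.1% DMSO final) for 48 h. Stained cells were imaged confocally at 20X (9 fields/well). Harmony extracted 77 features, each scored as a signed Kolmogorov-Smirnov statistic against same-plate vehicle wells. Profiles were plate-position corrected, correlation-weighted and replicate-averaged at the top dose. Phenoactivity is the Euclidean distance from each profile to the median vehicle profile.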
Turning to `O=c1cc(-c2ccc(O)cc2)oc2cc(O)cc(O)c12` [Apigenin], the Euclidean distance came to 1.39.

As for `CC(C)NCC(O)COc1cccc2[nH]ccc12` (centres undefined) [Pindolol], the Euclidean distance was determined as 1.06.

Consider `COC(=O)C1=C(C)NC(C)=C(C(=O)OC2CCCN(Cc3ccccc3)C2)C1c1cccc([N+](=O)[O-])c1` (centres undefined) [Benidipine HCl], for which the Euclidean distance was 0.926.

In turn, `CCc1cc(/C(C)=N/OCc2ccc(C3CCCCC3)c(C(F)(F)F)c2)ccc1CN1CC(C(=O)O)C1` [BAF312 (Siponimod)] had an Euclidean distance of 0.66.

The compound `O=C(O)c1cccnc1` [Nicotinic Acid] returned an Euclidean distance of 0.953.

Turning to `CC(=O)c1ccc(S(=O)(=O)NC(=O)NC2CCCCC2)cc1` [Acetohexamide], the Euclidean distance is 1.19.

For `CCOC(=O)[C@H](CCc1ccccc1)N[C@@H](C)C(=O)N1CCC[C@H]1C(=O)O` [Enalapril Maleate], the Euclidean distance amounted to 0.816.

On to `C[C@H]1C[C@H]2[C@@H]3CCC4=CC(=O)C=C[C@]4(C)[C@@]3(F)[C@@H](O)C[C@]2(C)[C@@]1(O)C(=O)CO` [Betamethasone], for which the Euclidean distance worked out at 1.68.

`O=c1ccc2ccccc2o1` [Coumarin] came in with an Euclidean distance of 1.25.

`O=C(NC(Cc1cc(=O)[nH]c2ccccc12)C(=O)O)c1ccc(Cl)cc1` (centres undefined) [Rebamipide] displayed an Euclidean distance of 0.77.

Take `COc1ccccc1N1CCN(CC(O)COc2cccc3ccccc23)CC1` (centres undefined) [Naftopidil]: the Euclidean distance is 1.01.

`CCC[C@@H]1C[C@@H](C(=O)N[C@@H]([C@H]2O[C@H](SC)[C@H](OP(=O)(O)O)[C@@H](O)[C@H]2O)[C@H](C)Cl)N(C)C1` [Clindamycin Phosphate] showed an Euclidean distance of 0.907.

Compound `N[C@@H](Cc1c[nH]c2ccccc12)C(=O)O` [L-Tryptophan] had an Euclidean distance of 0.569.

The compound `Nc1ccc(C(=O)O)c(O)c1` [4-Aminosalicylic acid] registered an Euclidean distance of 0.835.

On to `Cc1cc(C)nc(NS(=O)(=O)c2ccc(N)cc2)n1` [Sulfamethazine Sodium Salt], for which the Euclidean distance is 0.878.

With `Cc1ccc(C(C)C)c(O)c1` [Thymol], the Euclidean distance turned out to be 0.901.

`NC(=O)c1cccc(-c2cccc(OC(=O)NC3CCCCC3)c2)c1` gave an Euclidean distance of 0.99.

`O=S(=O)(c1ccccc1)c1cnc2c(N3CCNCC3)cccc2c1` had an Euclidean distance of 0.827.

For the compound `COc1cc(C(=O)O)ccc1NC(=O)[C@@H]1N[C@@H](CC(C)(C)C)[C@](C#N)(c2ccc(Cl)cc2F)[C@H]1c1cccc(Cl)c1F` [Idasanutlin (RG-7388)], the Euclidean distance turned out to be 1.43.

On to `O=c1cc(-c2ccccc2)oc2cc(O)cc(O)c12` [Chrysin], for which the Euclidean distance was found to be 1.

`C[C@@H](O[C@H]1OCCN(Cc2n[nH]c(=O)[nH]2)[C@H]1c1ccc(F)cc1)c1cc(C(F)(F)F)cc(C(F)(F)F)c1` [Aprepitant] had an Euclidean distance of 1.05.

The compound `c1cnc2cc3c(cc2n1)[C@@H]1CNC[C@H]3C1` [Varenicline Tartrate] showed an Euclidean distance of 0.802.

For the compound `Oc1c(Cl)cc(Cl)cc1Sc1cc(Cl)cc(Cl)c1O` [Bithionol], the Euclidean distance was 0.97.

`C[N+](C)(C)CCOC(N)=O` [Carbachol]: the Euclidean distance came to 1.16.

`Nc1ncnc2c1c(-c1cnc3[nH]ccc3c1)nn2C1CCCC1` registered an Euclidean distance of 4.32.

With `NC(=O)NCCC[C@H](N)C(=O)O` [L-Citrulline], the Euclidean distance is 0.916.

`CN(C)CCCN1c2ccccc2CCc2ccccc21` [Imipramine HCl] displayed an Euclidean distance of 1.55.

On to `CCn1c(=O)c2c(nc(/C=C/c3ccc(OC)c(OC)c3)n2C)n(CC)c1=O` [Istradefylline], for which the Euclidean distance stood at 1.18.

As to `CCNC(=O)CC[C@H](N)C(=O)O` [L-Theanine], the Euclidean distance stood at 2.05.

Compound `NCCCC[C@H](N[C@@H](CCc1ccccc1)C(=O)O)C(=O)N1CCC[C@H]1C(=O)O` [Lisinopril dihydrate] gave an Euclidean distance of 0.86.

In the case of `CN(C)CCOC(c1ccccc1)c1ccccc1.Cn1c(=O)c2[nH]c(Cl)nc2n(C)c1=O` [Dimenhydrinate], the Euclidean distance was 1.28.

The compound `CC1=C(C(=O)OC(C)C)C(c2cccc([N+](=O)[O-])c2)C(C(=O)OC2CN(C(c3ccccc3)c3ccccc3)C2)=C(N)N1` (centres undefined) [Azelnidipine] gave an Euclidean distance of 1.17.

On to `COC1CCN(C(=O)c2cc(Cc3n[nH]c(=O)c4ccccc34)ccc2F)CC1`, for which the Euclidean distance was 1.5.

`CCN(CC)CCNC(=O)c1ccc(N)cc1` [Procainamide HCl] displayed an Euclidean distance of 0.787.

Compound `c1ccc2c(Oc3nc(Nc4ccc(N5CCOCC5)cc4)c4ncn(C5CCCCC5)c4n3)cccc2c1` [Purmorphamine] registered an Euclidean distance of 0.758.

In the case of `Cc1nc(C#Cc2ccnc(Cl)c2)c(C)n1-c1ccc(OC(F)(F)F)cc1`, the Euclidean distance came to 0.731.

`O=C1[C@H](CC[C@H](O)c2ccc(F)cc2)[C@@H](c2ccc(O)cc2)N1c1ccc(F)cc1` [Ezetimibe] had an Euclidean distance of 1.36.

In turn, `CC1(C)S[C@@H]2[C@H](NC(=O)[C@H](N)c3ccccc3)C(=O)N2[C@H]1C(=O)O` [Ampicillin Trihydrate] yielded an Euclidean distance of 0.762.

Regarding `Cc1ccc(Sc2cncc3sc(C(N)=O)cc23)cc1`, the Euclidean distance stood at 1.61.
